# From PubChem BioAssay (NCATS)
# Inconclusive results are not listed. The source made the active and inactive calls. The call rests on the fitted dose curve; in most records, active means well fitted inhibition curve with a large enough effect; inconclusive means small, poorly fitted or top-dose-only effect; inactive means flat fitted curve, though single readings scatter. Where a SMILES comes first, the peptide text is derived from it. Bridges are numbered along the chain shown (N, C = ends). [ ]: non-standard residue; d: D form. The star is where a group is joined. X2 = CC[C@H](C)CCCCC(=O)*; Dab = NCC[C@H](N)C(=O)O
# Assay: P-glycoprotein substrates identified in KB-8-5-11 adenocarcinoma cell line, qHTS therapeutic library screen (AID 1346987); further: nearly all actives have a fitted effect of over 65% in size
# Conditions: KB-8-5-11 (P-gp overexpressing) viability, CellTiter-Glo, 72 h; series mostly up to 44.5 µM; activity change, negative = cytotoxicity: at the top concentration
# How it was run: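 In this qHTS, P-gp-rich KB-8-5-11 cells received library compounds across a concentration range. Viability was quantified by luminescence after 72 h at 37 degree C.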
# On the % scale 0 is the no-effect control and ±100 the full control effect; potency means the concentration at half of the fitted maximal effect.
SMILES,"activity change, negative = cytotoxicity",Potency
COc1ccc(C2(N(C)C(=O)c3ccc(NC(=O)c4ccco4)cc3)CCOCC2)cc1,-18.8% (inactive),–
CC(C)(C)c1ccc(-c2nc3c(N4CCN(Cc5ccc6nccnc6c5)CC4)cccc3[nH]2)cc1,–,13 µM (active)
O=C1Nc2ccccc2-c2nc3ccccc3c(=O)n2-c2c(O)cccc21,-2.59% (inactive),–
CCC(C)C(=O)OC1C(C)C2(O)C(C=C(CO)CC3(O)C(=O)C(C)=CC32)C2C(C)(C)C12OC(=O)C(C)C (stereo not given),-25% [at 17.3 µM] (inactive),–
COC(=O)C1=CO[C@@H](O[C@@H]2O[C@H](CO)[C@@H](O)[C@H](O)[C@H]2O)[C@H]2[C@@H]1C=C[C@]21C=C([C@H](C)OC(=O)/C=C/c2ccc(O)cc2)C(=O)O1,–,4.32 µM (active)
COc1ccc(C2(CNC(=O)c3ccc(NC(=O)c4ccco4)cc3)CCOCC2)cc1,-5.93% (inactive),–
COc1ccc(S(=O)(=O)Nc2cc(Cl)cc(Cl)c2OC)cc1N1CCNCC1,-22.1% (inactive),–
N[C@@H](C(=O)N[C@H]1C(=O)N2C(C(=O)O)=C(Cl)CC[C@H]12)c1ccccc1,-0.412% (inactive),–
Nc1ncnc(Nc2ccc(Cl)cc2)n1,-12.4% (inactive),–
COc1cc(C(=O)NC(=S)Nc2cccc(NC(=O)c3ccccc3)c2)cc(OC)c1OC,-3.28% (inactive),–
COc1cc(-c2nc(N[C@H](CO)Cc3ccccc3)ccc2C(=O)NCCOc2ccccc2)cc(OC)c1OC,-0.52% (inactive),–
COC(=O)CC[C@@H](C)C1CCC2C3CCC4C[C@H](OC(C)=O)CCC4(C)C3C[C@H](O)C21C (stereo not given in full),-7.52% (inactive),–
CC(=O)OC/C(=C/C(=O)O)CC[C@@H]1C(C=O)=CC[C@@H]2C(C)(C)CCC[C@@]12C,-8.98% (inactive),–
CC(C(=O)O)c1ccc(C2CCCCC2)c2ccccc12 (stereo not given),9.78% (inactive),–
CC1(C)Oc2ncnc(N)c2N=C1c1ccc(C23CCC(CC(=O)O)(CC2)CC3)cc1,-41.3% (inactive),–
CC1(C)S[C@@H]2[C@H](NC(=O)[C@H](N)c3ccccc3)C(=O)N2[C@H]1C(=O)OCOC(=O)[C@@H]1N2C(=O)C[C@H]2S(=O)(=O)C1(C)C,2.88% (inactive),–
CC[C@H](C)CCCCC(=O)N[C@@H](CCN)C(=O)N[C@H](C(=O)N[C@@H](CCN)C(=O)N[C@H]1CCNC(=O)[C@H]([C@@H](C)O)NC(=O)[C@H](CCN)NC(=O)[C@H](CCN)NC(=O)[C@H](CC(C)C)NC(=O)[C@@H](CC(C)C)NC(=O)[C@H](CCN)NC1=O)[C@@H](C)O (X2-[Dab]T[Dab][Dab][Dab][dL]L[Dab][Dab]T; lactam 4-C),14.9% (inactive),–
CNc1cccc(CCOc2ccc3c(c2)CN(CC(F)(F)F)C(=O)[C@H](CC(=O)O)C3)n1,0.263% (inactive),–
COc1cc(C(N)=O)nc(-c2ccccn2)c1O,-53.5% (inactive),–
O=C(Nc1ccc(-c2ccnc(Nc3ccc(N4CCOCC4)cc3)n2)cc1)C1CCCN1 (stereo not given),–,14.6 µM (active)

SMILES,"activity change, negative = cytotoxicity",Potency
Cc1cc(C(=O)Nc2cc(Oc3ccc4nc(NC(=O)C5CC5)cn4n3)ccc2C)n(C)n1,–,9.2 µM (active)
Cc1ccc(OC[C@H](O)[C@H](C)NC(C)C)c2c1CCC2,2.96% (inactive),–
COc1ccc2cc(-c3cc(-c4cc(Cl)cc(Cl)c4)nn3C(C)c3ccc(C(=O)NCCC(=O)O)cc3)ccc2c1 (stereo not given),-11.7% (inactive),–
Cc1c(C2=CCN(C(=O)N(C)C(C)C)CC2)nnn1-c1cccnc1F,-24.3% (inactive),–
COc1cc(NC(=O)c2cccc(-n3cc(NC(=O)Nc4cccc(C)c4)cn3)c2)cc(OC)c1OC,4.53% (inactive),–
Cc1c(O)cc2c(c1C)O[C@](C)(CCC[C@H](C)CCC[C@H](C)CCCC(C)C)CC2,1.21% (inactive),–
CCNC1(C(N)=O)CCN(c2ncnc3c2nc(-c2ccccc2Cl)n3-c2ccc(Cl)cc2)CC1,-10.4% (inactive),–
CO/N=C(\C(=O)N[C@@H]1C(=O)N2C(C(=O)OCOC(=O)C(C)(C)C)=C(/C=C\c3scnc3C)CS[C@H]12)c1csc(N)n1,11.4% (inactive),–
C[C@H](Oc1cc(-n2cnc3ccc(CN4CCN(C)CC4)cc32)sc1C(N)=O)c1ccccc1C(F)(F)F,–,4.61 µM (active)
O=S1(=O)CCN(Cc2cc(NCC3CCOCC3)c3[nH]c(-c4ccccc4)cc3c2)CC1,-14.6% (inactive),–
O=C(NCCN1CCC(n2c(=O)[nH]c3ccccc32)CC1)c1cc2cc(F)ccc2[nH]1,-2.08% (inactive),–
Cn1c(SCC(=O)N2CCC[C@H]2C(=O)Nc2ccccc2-c2ccccc2)nc2ccccc21,-13.6% (inactive),–
C/C(=C\CCC(C)C1=CCC2(C)OC3=C(CC12)C(=O)C(O)CC3)CO (stereo not given),-33.2% (inactive),–
OC1CCC(Nc2nc(-c3ccccc3)nc3[nH]ccc23)CC1 (stereo not given),-10.1% (inactive),–
CCCC(=O)N1CCCN(c2nc(N)c3cc(OC)c(OC)cc3n2)CC1,3.16% (inactive),–
Cc1cc(OCCCS(C)(=O)=O)cc(C)c1-c1cccc(COc2ccc3c(c2)OCC3CC(=O)O)c1 (stereo not given),-14.9% (inactive),–
OC[C@H]1O[C@@H](OC/C=C/c2ccc(O)cc2)[C@H](O)[C@@H](O)[C@@H]1O,-5.86% (inactive),–
CC[C@H](C)/C=C(C)/C=C/C1=CC2=C(Cl)C(=O)[C@](C)(O)[C@H](OC(C)=O)[C@H]2CO1,-8.29% (inactive),–
C[C@@H](Nc1ncnc2[nH]c(-c3ccc(O)cc3)cc12)c1ccccc1,–,8.2 µM (active)
O=C(O)c1ccccc1[O-].O=C(O)c1ccccc1[O-].[Zn+2],12% (inactive),–
